Reference: PubChem BioAssay (NCATS)
Inconclusive results are not listed. A number with no mark means an inactive call. Activity calls are given as the source filed them. The call rests on the fitted dose curve; in most records, active means well fitted activation curve with a large enough effect; inconclusive means small, poorly fitted or top-dose-only effect, or effect the other way; inactive means flat fitted curve, though single readings scatter. Residues, ends and D or L forms follow the SMILES beside them. *: point of attachment. Cbz = O=C(OCc1ccccc1)*

Assay: qHTS Assay for Identification of Small Molecule Agonists for Thrombopoietin (TPO) Signaling Pathway (AID 917)
Details: TPO signaling pathway reporter cells, agonist qHTS, stimulated with TPO at its EC50; series mostly up to 38.5 µM; activity, positive = activation: at the top concentration
Description: NIH Molecular Libraries Screening Centers Network [MLSCN]
NIH Chemical Genomics Center [NCGC]
The thrombopoietin (TPO) signaling pathway was assayed in murine Ba/F3 cells stably transfected with the human TPO receptor and a luciferase reporter gene controlled by the Glycoprotein IIb promoter (provided by Axxam). BaF3 cells are an IL-3-dependent pro B cell line that upon TPO stimulation, undergo cell division and induce the megakaryocyte marker, Glycoprotein IIb. The assay was screened at the EC50 of TPO (26 pM) to identify activators of the pathway.
NCGC Assay Protocol Summary:
Cells were maintained at 37 C and 5% CO2in RPMI with 10% fetal bovine serum, 0.5 ng/mL murine IL-3, 100U/ml penicillin and 100 ug/ml streptomycin. Prior to plating, cells were incubated overnight in medium without IL-3. Cells were plated at 250 cells/5uL/well into white solid 1536-well plates, 23 nL of compounds were delivered by a pin tool, and 1 uL of TPO (26 pM final concentration in IL-3 deficient medium) was added. Following 24 hrs of incubation at 37 C and 5% CO2, 4 uL of Steadylite detector mix (PerkinElmer) was added, the plates incubated at room temperature for 10 min and luminescence was measured for 10 s and 2X binning by a ViewLux detector (Perkin Elmer).
On the % scale 0 is the no-effect control and ±100 the full control effect; potency means the concentration at half of the fitted maximal effect.

Row | SMILES | activity, positive = activation [%] | Potency
1 | O=C(O)c1cccnc1C(=O)O | 0.659 | –
2 | Clc1nccc2c1ccc1ccccc12 | 13.8 | –
3 | CC(N)=O | -14 | –
4 | O=C(O)C1=CCCN(CCON=C(c2ccccc2)c2ccccc2)C1 | -6.62 | –
5 | O=C(O)Cc1c[nH]c2ccc(O)cc12 | -22 | –
6 | COc1ccc(C(=O)NCc2cccnc2)cc1C(=O)NCc1cccnc1 | -2.96 | –
7 | Nc1nc2[nH]c(=O)cnc2c(=O)[nH]1 | -2.02 | –
8 | O=C(O)c1ccccc1Nc1ccccc1 | 7.58 | –
9 | CNc1cc(NS(=O)(=O)c2ccc(N)cc2)nc(NC)n1 | -11.1 | –
10 | Cc1nc2c(OCc3ccccc3)cccn2c1CC#N | -15.1 | –
11 | O=C1Cc2c([nH]c3ccc(Br)cc23)-c2ccccc2N1 | – | 0.158 µM (active)
12 | [Li+] | -14.1 | –
13 | CCSC(=N)N | -1.27 | –
14 | NC(=Nc1ccccc1)NC(=O)c1nc(Cl)c(N)nc1N | – | 2.51 µM (active)
15 | N=C(N)SCCN | -14.8 | –
16 | CC(=O)NCCc1c[nH]c2ccc(O)cc12 | -13.8 | –
17 | CC(C)[C@H](NC(=O)OCc1ccccc1)C(=O)N[C@H](C=O)Cc1ccccc1 (Cbz-Val-Phe-aldehyde) | -24.9 | –
18 | Cc1cc2c(cc1Cl)N(C(=O)Nc1ccnc3ccccc13)CC2 | -9.08 | –
19 | Oc1ccc(Cn2cc[nH]c2=S)cc1 | -13.2 | –
20 | N#C/C(=C\c1ccc(O)c(O)c1)C(=O)NCCCNC(=O)/C(C#N)=C/c1ccc(O)c(O)c1 | -20.2 | –

Row | SMILES | activity, positive = activation [%] | Potency
21 | CN[C@H](CC(=O)O)C(=O)O | -28.2 | –
22 | CC[C@H](NC(=O)c1c(C)c(-c2ccccc2)nc2ccccc12)c1ccccc1 | -16.3 | –
23 | NC(=O)c1ccccc1 | -12 | –
24 | Cn1c(=O)[nH]c2ncn(C)c2c1=O | -3.71 | –
25 | CCCCCCCCCCC/C=C\C(C)(C)/C=C\CCCC(=O)O | -7.67 | –
26 | O=[N+]([O-])c1cccc2c(Br)[nH]nc12 | -2.97 | –
27 | CCCn1c(=O)c2c(ncn2C)n(CCC)c1=O | -12.2 | –
28 | Nc1ccc(-c2nc3ccc(-c4nc5ccc(N)cc5[nH]4)cc3[nH]2)cc1 | -20.2 | –
29 | COc1cc(CNC(=O)CCCCCCC(C)C)ccc1O | -14.8 | –
30 | CCCCCCC/C=C\CCCCCCCCC(=O)O | -15.6 | –
31 | CCC(=O)N1CCN(C(=O)c2ccccc2)CC1 | -4.77 | –
32 | CNCCNS(=O)(=O)c1cccc2cnccc12 | 23.5 | –
33 | CSC(=N)N | -22.8 | –
34 | O=C(O)c1cc(=O)cc(C(=O)O)[nH]1 | -16 | –
35 | NCCS(=O)O | -20.9 | –
36 | NC1(C(=O)O)CC1 | 4.41 | –
37 | CCCCCCCCCCCCCCSCC(=O)O | -23.4 | –
38 | Cc1ccc2c(c1)C(N1CCN(C)CC1)=Nc1cccnc1N2 | 1.21 | –
39 | O=S(=O)(c1cccc2c(Cl)cccc12)N1CCCNCC1 | 6.8 | –
40 | N[C@@H](Cc1c[nH]c2ccccc12)C(=O)O | 10.6 | –
